Here are results for 22 compounds from PubChem BioAssay (NCATS).

Structures are written as SMILES. Results filed as inconclusive are left out. Activity calls are given as the source filed them. The call rests on the fitted dose curve; in most records, active means well fitted inhibition curve with a large enough effect; inconclusive means small, poorly fitted or top-dose-only effect; inactive means flat fitted curve, though single readings scatter.

Common to all, as to test: qHTS profiling for inhibitors of Plasmodium falciparum proliferation (AID 504749); further: nearly all actives have a fitted effect of over 60% in size
Common to all, as to conditions: P. falciparum in erythrocytes, SYBR Green DNA, 72 h; series mostly up to 28.7 µM
A general note: Quantitative high-throughput screening tests each substance at several concentrations.

In one assay the test system is CP262. An outline of the steps:
(§1)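 Parasite proliferation within erythrocytes, 72 h exposure. Endpoint: SYBR Green I fluorescence after overnight lysis at room temperature. Controls: 0.29 uM artemisinin, DMSO.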

The subject of another assay is CP266. An outline of the steps: as §1
The subject of a further assay is CP297. An outline of the steps: as §1
Another assay concerns CP315. The gist of the method: as §1
For another assay, the system named is DIV14. An outline of the steps: as §1
A further assay has as its system DIV17. The gist of the method: as §1
Another assay relates to Dd2. An outline of the steps:
as §1

For another assay, the system named is CP260. An outline of the steps: as §1
The next assay has as its system CP269. An outline of the steps:
as §1

The subject of a further assay is CP286. An outline of the steps: as §1
Another assay deals with CP305. An outline of the steps:
as §1

For a further assay, the system named is CP335. An outline of the steps: as §1
A further assay has as its system CP265. The gist of the method: as §1
Another assay relates to DIV30. An outline of the steps: as §1
The test system of a further assay is CP256. An outline of the steps:
as §1

A further assay relates to CP268. The gist of the method: as §1
The subject of a further assay is CP291. The gist of the method: as §1
A further assay has as its system CP325. An outline of the steps: as §1
The next assay relates to CP329. The gist of the method:
as §1

Another assay concerns DFO2036. An outline of the steps: as §1
Potency means the concentration at half of the fitted maximal effect.

As to `CNCCC(Oc1ccccc1OC)c1ccccc1` (centres undefined), the Potency entry in the assay on CP262, in the assay with CP266, in the assay on CP297 and in the assay with CP315 was “inactive” in each case. Also, the Potency with DIV14 is 4.78 µM (active); with DIV17 it was 8.49 µM (active); with Dd2 it was 6.31 µM (active).

For `CC(C)(C)c1ccc(C(=O)CCCN2CCC(OC(c3ccccc3)c3ccccc3)CC2)cc1`, the Potency is 10 µM (active) in the assay on CP260; 7.57 µM (active) with CP269; 8.91 µM (active) with CP286; 10.7 µM (active) in the assay on CP305; 6.75 µM (active) in the assay on CP335; 10 µM (active) in the assay on Dd2. In addition, in the assay on CP315, the Potency result is “inactive”.

As for `COc1ccc(CCN(C)CCCC(C#N)(c2cc(OC)c(OC)c(OC)c2)C(C)C)cc1OC` (centres undefined), the Potency result in the assay with CP265 and in the assay with CP266 was “inactive” in each case. Moreover, the Potency was 13.5 µM (active) with DIV17 and 5.62 µM (active) in the assay with Dd2.

Take `CCOC(=O)C1=C(C)NC(C)=C(C(=O)OC)C1c1cccc([N+](=O)[O-])c1` (centres undefined): the Potency result in the assay on CP266 and with CP315 was “inactive” throughout.

Consider `CC1=C(C)C(=O)C(CCCCC#CCCCC#CCO)=C(C)C1=O`, for which the Potency in the assay on CP265 was 10 µM (active); in the assay with CP286, 11.2 µM (active); with CP297, 15.1 µM (active); in the assay with CP335 it was 13.5 µM (active); in the assay with DIV14, 5.36 µM (active); in the assay with DIV17, 6.01 µM (active). In addition, in the assay with DIV30, the Potency is 7.57 µM (active).

In the case of `CCc1cccc(N(C)C(N)=Nc2cccc3ccccc23)c1`, the Potency result with CP262 and in the assay with CP315 was “inactive” each time. The Potency was 8.91 µM (active) with CP286; 1.51 µM (active) in the assay on DIV14; 1.35 µM (active) in the assay with DIV17; 7.57 µM (active) in the assay on DIV30; 3.16 µM (active) with Dd2.

With `Brc1c(NC2=NCCN2)ccc2nccnc12`, the Potency result in the assay on CP256, in the assay with CP262, with CP266, in the assay on CP268, with CP269 and with CP286 was “inactive” in each case. Also, the Potency entry in the assay with CP291, in the assay on CP297, with CP305, in the assay on CP315, with CP325 and in the assay on CP329 was “inactive” each time. For the same compound, the Potency result in the assay with DFO2036, in the assay with DIV30 and with Dd2 was “inactive” in each case.

On to `Cc1nc2sccn2c(=O)c1CCN1CCC(=C(c2ccc(F)cc2)c2ccc(F)cc2)CC1`, for which the Potency entry in the assay with CP256, in the assay with CP266, in the assay on CP268, in the assay with CP305, with CP315 and with CP325 was “inactive” each time. In addition, the Potency entry in the assay with CP329 is “inactive”. For the same compound, the Potency with DIV17 was 16.9 µM (active).

Regarding `O=C(CCCN1CCC(O)(c2cccc(C(F)(F)F)c2)CC1)c1ccc(F)cc1`, the Potency in the assay on CP260 is 11.2 µM (active); with CP262, 10.7 µM (active); with CP265 it was 10 µM (active); in the assay with CP286 it was 10 µM (active); in the assay on CP335, 9.53 µM (active); in the assay with DFO2036 it was 10 µM (active). The results for the Potency with DIV14, with DIV17 and in the assay on Dd2 were 6.75 µM (active), 13.5 µM (active) and 5.62 µM (active), respectively.

For `O=C(O)CN(CCN(CC(=O)O)CC(=O)O)CCN(CC(=O)O)CC(=O)O`, the Potency in the assay on CP256 was 11.2 µM (active). Besides, the Potency result in the assay with CP260, in the assay on CP266, in the assay with CP269, with CP286, in the assay with CP297 and in the assay on CP315 was “inactive” throughout. Moreover, the Potency result with CP325, in the assay with CP329, with CP335, in the assay with DFO2036, in the assay on DIV14 and in the assay on DIV30 was “inactive” in each case. The Potency result in the assay with Dd2 is “inactive”.

On to `OC(CCN1CCCCC1)(c1ccccc1)C1CCCCC1` (centres undefined), for which the Potency entry in the assay with CP256, in the assay on CP262, in the assay with CP266, in the assay on CP268, in the assay on CP269 and in the assay on CP286 was “inactive” in each case. Moreover, the Potency result in the assay with CP297, with CP305, with CP315, in the assay on CP325, in the assay with CP329 and with DFO2036 was “inactive” each time.

For `CCn1ccnc1CC1COc2ccccc2O1` (centres undefined), the Potency result in the assay with CP256, in the assay with CP262, in the assay with CP265, in the assay on CP266, in the assay on CP268 and with CP269 was “inactive” each time. The Potency result with CP286, with CP291, with CP297, in the assay with CP305, in the assay on CP315 and in the assay on CP325 was “inactive” in each case. The Potency entry with CP329, in the assay with CP335, with DFO2036, with DIV14, in the assay with DIV17 and in the assay with DIV30 was “inactive” each time. In addition, the Potency result with Dd2 is “inactive”.

As to `CCCN1C[C@H](CSC)C[C@@H]2c3cccc4[nH]cc(c34)C[C@H]21`, the Potency in the assay with CP256 is 8.91 µM (active); in the assay on DIV17, 7.57 µM (active). For the same compound, the Potency entry in the assay with CP262, with CP266, in the assay with CP269, in the assay with CP297, in the assay on CP305 and with CP315 was “inactive” in each case. For the same compound, the Potency result in the assay with CP325, in the assay on CP329 and with DFO2036 was “inactive” throughout.

With `CN(C)CC/C=C1\c2ccccc2COc2ccccc21`, the Potency entry in the assay on CP256, in the assay with CP262, in the assay with CP266, in the assay with CP297, in the assay with CP315 and with DFO2036 was “inactive” each time. The Potency in the assay on CP265 was 11.2 µM (active); in the assay with Dd2, 8.91 µM (active).

As for `COC(=O)[C@H]1[C@H]2C[C@@H]3c4[nH]c5cc(OC)ccc5c4CCN3C[C@H]2C[C@@H](OC(=O)c2cc(OC)c(OC)c(OC)c2)[C@@H]1OC`, the Potency was 11.2 µM (active) in the assay with CP260; 15.1 µM (active) with CP268; 9.53 µM (active) in the assay on CP269; 11.2 µM (active) with CP286; 15.1 µM (active) with CP291; 3.38 µM (active) in the assay with CP297. Moreover, the Potency is 16.9 µM (active) in the assay with CP315; 13.5 µM (active) in the assay on CP325; 13.5 µM (active) in the assay on CP329; 8.49 µM (active) with CP335; 1.69 µM (active) in the assay with DIV14; 1.51 µM (active) with DIV17. Further, the values for the Potency in the assay on DIV30 and with Dd2 were 1.07 µM (active) and 12.6 µM (active), respectively.

For `COCCCC/C(=N\OCCN)c1ccc(C(F)(F)F)cc1`, the Potency in the assay with Dd2 was 7.94 µM (active).

As for `CC(C)[N+](C)(CCOC(=O)C1c2ccccc2Oc2ccccc21)C(C)C`, the Potency entry in the assay with CP266, with CP315 and in the assay with DIV30 was “inactive” in each case.

Regarding `NC(N)=N/N=C/c1c(Cl)cccc1Cl`, the Potency in the assay with CP262 is 13.5 µM (active); with CP286, 11.2 µM (active).

Consider `CN(C)CCCN1c2ccccc2Sc2ccc(C(F)(F)F)cc21`, for which the Potency result in the assay on CP256, with CP262, with CP265, with CP266, in the assay on CP268 and with CP269 was “inactive” throughout. Further, the Potency result in the assay on CP291, with CP297, in the assay with CP305, in the assay on CP315, in the assay on CP325 and with CP329 was “inactive” each time. For the same compound, the Potency was 6.75 µM (active) in the assay with DIV14 and 5.36 µM (active) in the assay with DIV17.

On to `COc1cc(C(=O)OCCCN2CCCN(CCCOC(=O)c3cc(OC)c(OC)c(OC)c3)CC2)cc(OC)c1OC`, for which the Potency was 10 µM (active) with CP260; 11.2 µM (active) in the assay with CP265; 7.57 µM (active) in the assay on CP269; 10 µM (active) in the assay with CP286; 4.78 µM (active) in the assay with CP335; 9.53 µM (active) in the assay with DIV14. Also, the Potency in the assay with DIV17 was 12 µM (active); with Dd2, 12.6 µM (active).

`Cc1ccc(Cl)c(Nc2ccccc2C(=O)O)c1Cl`: the Potency entry in the assay on CP256, in the assay on CP262, in the assay with CP265, in the assay on CP266, in the assay with CP268 and in the assay with CP269 was “inactive” in each case. The Potency result in the assay on CP286, in the assay on CP291, with CP297, in the assay with CP305, with CP325 and in the assay with CP329 was “inactive” throughout. Besides, the Potency entry in the assay on CP335, with DFO2036, in the assay with DIV14, in the assay on DIV17, in the assay on DIV30 and in the assay on Dd2 was “inactive” throughout.

Take `CCCCCCCC/C=C\CCCCCCCC(=O)NCc1ccc(O)c(OC)c1`: the Potency in the assay on CP256 was 11.2 µM (active); with CP265, 10 µM (active); with Dd2 it was 14.1 µM (active). Moreover, the Potency entry in the assay on CP262, in the assay with CP266, with CP268, with CP269, with CP297 and in the assay on CP305 was “inactive” each time. The Potency entry in the assay with CP315, with CP325, with CP329, in the assay with DIV17 and with DIV30 was “inactive” each time.
